Compound activity from PubChem.
In the library only some 4.4% were active in any assay of this set; here they are far more common.
p53ts 39C kill = qHTS Screen for Compounds that Selectively Target Cancer Cells with p53 Mutations: Cytotoxicity of p53ts Cells at the Nonpermissive Temperature. H1299-p53A138V viability at 39C, ATP luminescence, 24 h. actives 1.5% (n = 130,000). AID 902, 2007. Potency, µM (highest dose often 46.1 µM), without a hit: at the highest dose activity change, negative = cell killing, actives largely listed as cytotoxic; also: nearly all actives have a fitted effect of over 55% in size
HPGD block = qHTS Assay for Inhibitors of HPGD (15-Hydroxyprostaglandin Dehydrogenase); 15-hydroxyprostaglandin dehydrogenase [NAD(+)] (Homo sapiens), P15428; purified HPGD, NADH fluorescence kinetic, PGE2 substrate; Potency, µM, without a hit: at the highest dose activity change, negative = inhibition, actives largely listed as inhibitors; actives 4.3% (n = 150,000); AID 894, 2007; active = well fitted inhibition curve with a large enough effect, not every such curve was filed as active; inconclusive = small, poorly fitted or top-dose-only effect, or another doubt; inactive = no such curve, though single readings can be large or run the other way
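NADH formation kinetics: reaction with 30 uM PGE2 and 1 mM NAD+ (final), 20 nM enzyme, Tris-HCl pH 8 with Tween 20, after 15 min compound preincubation at room temperature. Fluorescence change, last versus first of five reads.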
p53ts 32C tox = qHTS Screen for Compounds that Selectively Target Cancer Cells with p53 Mutations: Cytotoxicity of p53ts Cells at the Permissive Temperature. H1299-p53A138V at 32C, ATP luminescence viability, 24 h. Potency, µM (top dose mostly 46.1 µM), without a hit: at the top dose activity change, negative = cytotoxicity, usual class: cytotoxic. actives 0.93% (n = 130,000);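 also: 0% = DMSO and -100% = full killing by reference compound; nearly all actives have a fitted effect of over 55% in size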
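H1299-p53 A138V cells (temperature-sensitive p53) exposed 24 h to up to 46 uM compound at 32C, where p53 is wild-type in conformation. Viability read as ATP luminescence and normalised to DMSO and 100 uM tamoxifen. AC50 fitted with the Hill equation.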
12-hLO inh = qHTS Assay for Inhibitors of 12-hLO (12-human lipoxygenase); Potency, µM (doses to about 57.1 µM), without a hit: at the top dose activity change, negative = inhibition, hits mostly inhibitors; purified 12-hLO, xylenol orange hydroperoxide absorbance; Polyunsaturated fatty acid lipoxygenase ALOX12 (Homo sapiens), P18054; actives 0.12% (n = 150,000); also: nearly all actives have a fitted effect of over 55% in size
Target sequence (P18054 whole entry, looked up): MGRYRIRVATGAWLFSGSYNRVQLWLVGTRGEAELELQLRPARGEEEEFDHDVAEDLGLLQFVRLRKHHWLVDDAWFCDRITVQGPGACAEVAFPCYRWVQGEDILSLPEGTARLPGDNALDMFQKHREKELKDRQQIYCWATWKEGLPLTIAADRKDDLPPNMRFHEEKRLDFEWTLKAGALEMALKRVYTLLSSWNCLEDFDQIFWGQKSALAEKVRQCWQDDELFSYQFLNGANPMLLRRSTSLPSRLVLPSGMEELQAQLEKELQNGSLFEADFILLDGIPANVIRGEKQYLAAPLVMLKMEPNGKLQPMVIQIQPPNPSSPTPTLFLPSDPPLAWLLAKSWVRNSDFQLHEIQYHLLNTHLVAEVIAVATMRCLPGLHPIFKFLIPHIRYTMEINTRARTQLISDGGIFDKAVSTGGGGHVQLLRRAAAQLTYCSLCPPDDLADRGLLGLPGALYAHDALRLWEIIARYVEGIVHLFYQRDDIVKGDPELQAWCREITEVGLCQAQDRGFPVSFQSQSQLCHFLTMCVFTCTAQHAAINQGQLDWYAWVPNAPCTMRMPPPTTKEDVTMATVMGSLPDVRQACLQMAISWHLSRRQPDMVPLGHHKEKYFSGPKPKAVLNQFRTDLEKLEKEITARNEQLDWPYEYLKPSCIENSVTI
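150 nM 12hLO, 25 mM Hepes pH 7.0 + 0.01% Triton X-100; cpd preinc 15 min RT; 40 uM arachidonic acid, 30 min RT; Fe-XO 30 min; A573/A405 ratio as read-out.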
An asterisk follows results filed as active; ? = inconclusive; nt = no result shown; ! = a repeat was not active; [ ] = remark or other dose. Unless noted, calls follow the shape of the dose curve; as a rule, active = well fitted curve in the direction sought with a large enough effect; inconclusive = small, poorly fitted or top-dose-only effect, or another doubt; inactive = no such curve, though single readings can be large; an effect the other way counts as inactive or inconclusive. Unless noted, % is scaled to controls: 0 for no effect and ±100 for the full control effect; potency is read from the fitted curve at half-maximal effect.

SMILES	p53ts 39C kill	HPGD block	p53ts 32C tox	12-hLO inh
O=C(NCCCc1nc2ccccc2n1Cc1cccc(Cl)c1)c1ccco1	-21.1%	nt	-1.9%	nt
Cc1cccc(Cn2nnc3c(=O)[nH]c(C4CCCN(C(=O)c5ccc(C(C)(C)C)cc5)C4)nc32)c1 (stereo not drawn)	25.1µM*	nt	?	nt
Cc1ccc(C)cc1	10.7%	-12.9%	5.5%[1.84 µM]	-0.7%
CCOC(=O)Cc1csc(SCC(=O)NC2CCCC(C)C2C)n1 (stereo not drawn)	-8.4%	25.1µM*	nt	1.7%
COc1ccccc1NC(=O)C1=C(C)Nc2nc(SCc3ccccc3)nn2C1c1cccc(O)c1 (stereo not drawn)	2.3%	nt	-2.4%	nt
CCCCS(=O)(=O)c1sc2nc(C)cc(C)c2c1N	3.1%	2.82µM*	6.5%	-1.6%
CC(C)CNC(=O)C(=O)Nc1c2c(nn1-c1ccc(Cl)cc1)CSC2	-23.9%	nt	-1.1%	nt
CC(=O)C1=C(C)NC(SCC(=O)c2ccccc2)=C(C#N)C1c1ccco1 (stereo not drawn)	-2.9%	31.6µM*	13.6%	-17.9%
Cn1nc(C(=O)N2CCN(c3ccc(F)cc3)CC2)c2c1-c1ccccc1SC2	20µM*	nt	?	nt
CCCCC(=O)NC(=S)NNS(=O)(=O)c1ccccc1	nt	20µM*	nt	-2.9%
CC(=O)C1=C(C)NC(SCC(=O)c2ccccc2)=C(C#N)C1CC(C)C (stereo not drawn)	49.6%	31.6µM*	12.9%	-22.4%
COc1cc(C(=O)Nc2ccc3c(c2)OCCO3)ccc1OC(F)F	12.6µM*	-9.4%	15.8µM*	-5.6%
O=c1c(O)c(-c2ccccc2)oc2cc(O)cc(O)c12	-0.6%	-27.9%	-15.9%	2.3%
O=C(CCS(=O)(=O)c1nc(-c2ccc3c(c2)OCO3)cc(C(F)(F)F)n1)Nc1ccc(Br)cc1	3.16µM*	nt	?	nt
CN(c1ccccc1)c1ccc(/C=C/[N+](=O)[O-])cc1	nt	31.6µM*	nt	-2.7%
Cc1ccc(C)c(NC(=O)CSc2nnc3[nH]c(=O)cc(-c4ccccc4)n23)c1	1.26µM*	nt	?	nt
Cc1cc2ccccc2n1-c1ccc(C(=O)N2CCC(C(=O)NCc3ccccc3Cl)CC2)s1	-25.7%	nt	-2.5%	nt
CCc1ccccc1NC(=O)Cn1nc(CC)n2c(cc3sccc32)c1=O	6.0%	nt	4.5%	nt
CCCC(=O)Nc1ccc2nn(-c3ccc(CC)cc3)nc2c1	10µM*	nt	-17.4%	nt
Nc1ccc(-c2nc3ccc([N+](=O)[O-])cc3[nH]2)cc1	nt	-5.3%	nt	-3.8%
COc1ccc(Cl)cc1NC(=O)CSC1=Nc2ccccc2C2=NC(CC(=O)NCc3cccs3)C(=O)N12 (stereo not drawn)	-27.2%	nt	7.6%	nt
C=CCn1c(COc2ccc(Cl)cc2)nnc1SCC(=O)N1CC(=O)Nc2ccccc21	-8.0%	-0.4%	10.6%	-5.6%
O=C(Nc1nccs1)c1ccc(COc2ccc(F)cc2)o1	3.0%	14.1µM*	-0.8%	-3.0%
CCOC(=O)CSc1nc(N)c2c3c(sc2n1)CCCC3	nt	-18.9%	nt	5.8%
Cc1ccc(Cl)cc1N1CCN(C(=O)C2CCN(S(=O)(=O)c3c(C)noc3/C=C/c3ccccc3F)CC2)CC1	22.4%	nt	0.1%	nt
SMILES	p53ts 39C kill	HPGD block	p53ts 32C tox	12-hLO inh
O=C1CSC(=Nc2cc(Cl)ccc2Cl)N1	-1.1%	10µM*	8.8%	-1.2%
CCn1c(=NC(=O)c2ccc3c(c2)OCCO3)sc2c(C)ccc(OC)c21	10µM*	nt	-16.5%	nt
Cc1ccc(-c2ccc(/C=C/C(=O)c3ccccc3)o2)cc1	nt	14.1µM*	nt	-18.0%
C[C@@H](C(=O)O)c1ccc(C(=O)c2ccccc2)s1	2.5%[20.6 µM]	14.1µM*	-1.6%[20.6 µM]	-2.7%[25.6 µM]
O=C(c1ccc(Cl)s1)N1CCN(c2ccccc2)CC1	20.7%	-19.1%	16.4%	-2.6%
O=C(CCCSc1nc(-c2ccco2)cc(C(F)(F)F)n1)NCC1CCCO1 (stereo not drawn)	12.0%	7.94µM*	1.7%	6.0%
Cc1ccc(Cl)cc1N1CCN(C(=O)CCCn2c(=O)[nH]c3ccc(Br)cc3c2=O)CC1	-18.0%	nt	-0.5%	nt
CCC(=O)OCCNc1cc(Sc2nc3ccccc3[nH]2)c2nonc2c1[N+](=O)[O-]	nt	7.08µM*	nt	-23.6%
Cc1cc(C(=O)CN2C(=O)c3ccccc3S2(=O)=O)c(C)n1CC1CCCO1 (stereo not drawn)	1µM*	-9.7%	2.51µM*	-5.0%
Cc1ccc(C(=O)Nc2sc(C)c(C)c2C(=O)c2ccccc2)cc1	nt	20µM*	nt	1.3%
CCN(CC)S(=O)(=O)c1nnc(NC(=O)COc2ccccc2)s1	-4.6%	nt	-4.0%	nt
C=CCNC(=O)CNS(=O)(=O)c1ccc(F)cc1	21.4%	31.6µM*	-3.5%	0.3%
Cc1ccc(NC(=O)CN2C(=O)S/C(=C\c3ccc(-c4cccc(C(=O)O)c4C)o3)C2=O)cc1	nt	10µM*	nt	-6.3%
Cc1oc(=O)c(NC(=O)c2cccc(Cl)c2)cc1C(=O)c1ccccc1	nt	31.6µM*	nt	-21.4%
COc1ccc(NC(=O)CC2Sc3ncnn3C2=O)cc1 (stereo not drawn)	4.6%	7.94µM*	-4.7%	-2.3%
O=C1NC2(CCCc3ccccc32)C(=O)N1CCOc1ccc(Br)cc1 (stereo not drawn)	nt	15.8µM*	nt	-3.3%
CC(C)CNS(=O)(=O)c1ccc2c(c1)OCCO2	nt	31.6µM*	nt	0.3%
COc1ccccc1CNC(=O)C(=O)NCC(c1cccs1)S(=O)(=O)c1ccc(F)cc1 (stereo not drawn)	-7.7%	nt	3.9%	nt
COc1ccc(C(=O)Nc2ccc3oc(-c4cc(Cl)ccc4Cl)nc3c2)cc1Br	10µM*	nt	?	nt
O=C(NC(=S)Nc1ccc(S(=O)(=O)N2CCCCC2)cc1)c1cccs1	nt	-24.4%	nt	4.2%
O=C(CCCCCn1c(=O)[nH]c2ccccc2c1=O)N1CCN(c2ccc(Cl)cc2)CC1	-10.9%	nt	-17.2%	nt
O=C(N/N=C/c1ccc(N2CCCCC2)o1)C(O)(c1ccccc1)c1ccccc1	nt	31.6µM*	nt	-4.3%
CCCS(=O)(=O)c1ncc(Cl)c(C(=O)N2CCN(c3ccc(OC)cc3)CC2)n1	12.6µM*	nt	?	nt
O=C(CS(=O)(=O)c1cccc2nsnc12)N1CCN(c2ccccc2)CC1	-8.2%	nt	4.4%	nt
CCOC(=O)/C(=N/Nc1ccc(C)cc1)S(=O)(=O)c1ccc(Cl)cc1	nt	-10.7%	nt	-15.0%
SMILES	p53ts 39C kill	HPGD block	p53ts 32C tox	12-hLO inh
COc1cc(/C=C(/NC(=O)c2ccccc2)C(=O)Nc2ccccc2)c([N+](=O)[O-])cc1OC	nt	-3.2%	nt	-19.3%
COc1ccc2nc(N3CCCC(C(=O)NCCCN4CCN(C)CC4)C3)sc2c1 (stereo not drawn)	10µM*	-1.0%	12.6µM*	-0.9%
CC1CCc2c(sc3nc(C4CC4)nc(SCC(=O)NCc4ccco4)c23)C1 (stereo not drawn)	2.7%	nt	-1.2%	nt
Cc1ccc(CN(Cc2ccco2)C(=O)c2ccccc2Cl)o1	-21.5%	nt	7.8%	nt
CCOC(=O)c1cccc(NC(=O)CCn2nc(C)c3c(C)n(-c4ccccc4)nc3c2=O)c1	-17.0%	nt	-2.4%	nt
O=C(NCc1cccs1)c1ccccc1	nt	25.1µM*	nt	4.3%
O=C(NCc1ccco1)Nc1ccc(Br)cc1Cl	-18.0%	-20.4%	-11.2%	-3.1%
Cc1c(CCO)c(=O)[nH]n1C(=O)c1ccc(F)cc1	nt	-5.1%	nt	0.7%
O=C1Nc2ccccc2C(=O)C1(Cl)Cc1ccccc1 (stereo not drawn)	nt	7.08µM*	nt	-14.7%
